Consider seven compounds from ChEMBL document CHEMBL1961873, “Compounds: GSK PKIS; Assays: Nanosyn kinase panel” (2012).

Structures are written as SMILES.

Assay [1] addresses Serine/threonine-protein kinase MARK2 (Homo sapiens) (UniProt Q7KZI7). Particulars: at 1 µM.
Assay [2] has as its target PAS domain-containing serine/threonine-protein kinase (Homo sapiens) (UniProt Q96RG2). As to conditions: at 0.1 µM.
For assay [3] the target is unchanged. As to conditions: at 1 µM.
Assay [4] has as its target Phosphorylase b kinase gamma catalytic chain, skeletal muscle/heart isoform (Homo sapiens) (UniProt Q16816). As to conditions: at 0.1 µM.
Assay [5] has the same target. Particulars: at 1 µM.
Assay [6] addresses T1, Phosphorylase b kinase gamma catalytic chain, liver/testis isoform (Homo sapiens) (UniProt P15735).
T1 sequence (whole entry): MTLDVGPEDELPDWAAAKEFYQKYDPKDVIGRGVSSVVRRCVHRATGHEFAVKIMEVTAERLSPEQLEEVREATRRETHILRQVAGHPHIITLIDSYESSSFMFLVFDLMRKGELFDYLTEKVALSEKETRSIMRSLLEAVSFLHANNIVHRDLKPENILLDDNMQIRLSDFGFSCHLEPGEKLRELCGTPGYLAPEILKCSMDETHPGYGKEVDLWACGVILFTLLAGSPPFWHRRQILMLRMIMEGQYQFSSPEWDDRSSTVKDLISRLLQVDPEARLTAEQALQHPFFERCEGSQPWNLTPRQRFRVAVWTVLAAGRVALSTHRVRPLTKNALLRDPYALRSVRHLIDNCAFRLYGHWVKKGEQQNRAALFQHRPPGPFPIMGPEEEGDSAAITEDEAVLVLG
Particulars: at 0.1 µM.

In assay [7] the target is T1, Phosphorylase b kinase gamma catalytic chain, liver/testis isoform (Homo sapiens). As to conditions: at 1 µM.
Assay [8] has as its target Serine/threonine-protein kinase pim-1 (Homo sapiens) (UniProt P11309). As to conditions: at 0.1 µM.
Assay [9] has the same target. Particulars: at 1 µM.
For assay [10], the target named is Serine/threonine-protein kinase pim-2 (Homo sapiens) (UniProt Q9P1W9). Particulars: at 0.1 µM.
For assay [11] the target is unchanged. Particulars: at 1 µM.
Assay [12] has as its target Serine/threonine-protein kinase pim-3 (Homo sapiens) (UniProt Q86V86). Particulars: at 0.1 µM.
Assay [13] has the same target. As to conditions: at 1 µM.
Assay [14] has as its target T2, MAP kinase-activated protein kinase 5 (Homo sapiens) (UniProt Q8IW41).
T2 sequence (whole entry): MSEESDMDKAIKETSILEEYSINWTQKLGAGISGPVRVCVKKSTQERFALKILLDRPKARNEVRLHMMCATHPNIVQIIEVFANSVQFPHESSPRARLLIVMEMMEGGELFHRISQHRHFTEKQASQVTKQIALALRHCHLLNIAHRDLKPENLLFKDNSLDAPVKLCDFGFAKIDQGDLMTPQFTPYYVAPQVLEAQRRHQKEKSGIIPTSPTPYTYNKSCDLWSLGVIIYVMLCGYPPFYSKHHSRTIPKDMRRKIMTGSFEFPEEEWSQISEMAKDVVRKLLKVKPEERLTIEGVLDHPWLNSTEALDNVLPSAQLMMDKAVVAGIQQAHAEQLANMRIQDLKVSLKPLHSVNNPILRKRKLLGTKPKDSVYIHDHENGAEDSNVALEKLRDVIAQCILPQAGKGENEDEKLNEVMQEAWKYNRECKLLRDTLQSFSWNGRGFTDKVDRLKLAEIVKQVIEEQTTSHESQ
As to conditions: at 0.1 µM.

The target of assay [15] is T2, MAP kinase-activated protein kinase 5 (Homo sapiens). Particulars: at 1 µM.
Assay [16] concerns the target Serine/threonine-protein kinase SIK1 (Homo sapiens) (UniProt P57059). As to conditions: at 0.1 µM.
Assay [17] has the same target. As to conditions: at 1 µM.
In assay [18] the target is Serine/threonine-protein kinase SIK2 (Homo sapiens) (UniProt Q9H0K1). As to conditions: at 0.1 µM.
The target is the same in assay [19]. Particulars: at 1 µM.
Assay [20] deals with T3, Serine/threonine-protein kinase TBK1 (Homo sapiens) (UniProt Q9UHD2).
T3 sequence (whole entry): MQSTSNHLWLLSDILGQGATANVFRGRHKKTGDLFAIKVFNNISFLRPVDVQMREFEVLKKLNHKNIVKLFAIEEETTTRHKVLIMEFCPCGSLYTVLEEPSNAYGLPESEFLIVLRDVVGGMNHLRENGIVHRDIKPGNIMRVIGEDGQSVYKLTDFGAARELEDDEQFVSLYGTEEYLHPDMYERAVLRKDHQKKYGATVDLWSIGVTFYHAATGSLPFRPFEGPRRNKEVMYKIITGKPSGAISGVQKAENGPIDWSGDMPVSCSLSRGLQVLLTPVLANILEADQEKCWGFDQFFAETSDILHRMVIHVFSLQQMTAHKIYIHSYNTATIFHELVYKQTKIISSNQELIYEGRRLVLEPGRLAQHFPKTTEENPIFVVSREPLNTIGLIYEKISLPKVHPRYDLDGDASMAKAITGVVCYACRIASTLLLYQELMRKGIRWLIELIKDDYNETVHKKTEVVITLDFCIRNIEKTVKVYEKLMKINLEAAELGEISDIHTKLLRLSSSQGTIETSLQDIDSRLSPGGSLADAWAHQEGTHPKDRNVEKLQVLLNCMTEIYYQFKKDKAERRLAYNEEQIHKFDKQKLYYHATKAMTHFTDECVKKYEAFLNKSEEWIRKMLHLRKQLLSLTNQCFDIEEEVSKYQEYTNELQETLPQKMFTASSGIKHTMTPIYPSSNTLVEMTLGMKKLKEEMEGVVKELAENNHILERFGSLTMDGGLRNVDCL
As to conditions: at 0.1 µM.

Phosphorylase b kinase gamma catalytic chain, skeletal muscle/heart isoform (Homo sapiens), sequence (Q16816 whole entry, looked up, canonical isoform): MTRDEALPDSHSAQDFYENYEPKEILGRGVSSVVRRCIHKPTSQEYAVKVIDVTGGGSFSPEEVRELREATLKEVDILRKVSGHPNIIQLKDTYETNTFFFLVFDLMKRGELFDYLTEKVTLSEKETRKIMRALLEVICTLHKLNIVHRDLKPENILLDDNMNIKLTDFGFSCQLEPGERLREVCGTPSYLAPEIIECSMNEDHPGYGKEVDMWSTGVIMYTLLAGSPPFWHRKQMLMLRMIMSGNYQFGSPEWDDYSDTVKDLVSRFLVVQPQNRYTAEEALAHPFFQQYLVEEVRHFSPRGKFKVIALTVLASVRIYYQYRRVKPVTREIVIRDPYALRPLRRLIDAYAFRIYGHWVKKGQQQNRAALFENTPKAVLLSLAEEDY
Serine/threonine-protein kinase pim-1 (Homo sapiens), sequence (P11309 whole entry, looked up): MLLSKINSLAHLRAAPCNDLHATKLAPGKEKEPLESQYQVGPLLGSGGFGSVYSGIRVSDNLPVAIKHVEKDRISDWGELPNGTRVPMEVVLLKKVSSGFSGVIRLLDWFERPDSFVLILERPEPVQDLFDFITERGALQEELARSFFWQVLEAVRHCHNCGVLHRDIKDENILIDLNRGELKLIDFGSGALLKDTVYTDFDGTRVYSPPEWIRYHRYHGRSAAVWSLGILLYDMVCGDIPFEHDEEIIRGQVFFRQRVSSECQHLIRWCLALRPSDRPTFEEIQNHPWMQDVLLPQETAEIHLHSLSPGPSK
Serine/threonine-protein kinase pim-2 (Homo sapiens), sequence (Q9P1W9 whole entry, looked up): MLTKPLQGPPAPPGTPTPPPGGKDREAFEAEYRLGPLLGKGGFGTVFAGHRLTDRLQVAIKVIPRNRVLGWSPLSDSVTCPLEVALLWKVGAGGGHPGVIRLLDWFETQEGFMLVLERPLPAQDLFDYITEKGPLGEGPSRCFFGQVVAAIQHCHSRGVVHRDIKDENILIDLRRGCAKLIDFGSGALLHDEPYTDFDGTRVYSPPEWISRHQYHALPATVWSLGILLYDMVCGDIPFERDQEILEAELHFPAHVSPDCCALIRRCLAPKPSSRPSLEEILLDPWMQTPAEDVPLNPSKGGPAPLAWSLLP
Serine/threonine-protein kinase SIK2 (Homo sapiens), sequence (Q9H0K1 whole entry, looked up): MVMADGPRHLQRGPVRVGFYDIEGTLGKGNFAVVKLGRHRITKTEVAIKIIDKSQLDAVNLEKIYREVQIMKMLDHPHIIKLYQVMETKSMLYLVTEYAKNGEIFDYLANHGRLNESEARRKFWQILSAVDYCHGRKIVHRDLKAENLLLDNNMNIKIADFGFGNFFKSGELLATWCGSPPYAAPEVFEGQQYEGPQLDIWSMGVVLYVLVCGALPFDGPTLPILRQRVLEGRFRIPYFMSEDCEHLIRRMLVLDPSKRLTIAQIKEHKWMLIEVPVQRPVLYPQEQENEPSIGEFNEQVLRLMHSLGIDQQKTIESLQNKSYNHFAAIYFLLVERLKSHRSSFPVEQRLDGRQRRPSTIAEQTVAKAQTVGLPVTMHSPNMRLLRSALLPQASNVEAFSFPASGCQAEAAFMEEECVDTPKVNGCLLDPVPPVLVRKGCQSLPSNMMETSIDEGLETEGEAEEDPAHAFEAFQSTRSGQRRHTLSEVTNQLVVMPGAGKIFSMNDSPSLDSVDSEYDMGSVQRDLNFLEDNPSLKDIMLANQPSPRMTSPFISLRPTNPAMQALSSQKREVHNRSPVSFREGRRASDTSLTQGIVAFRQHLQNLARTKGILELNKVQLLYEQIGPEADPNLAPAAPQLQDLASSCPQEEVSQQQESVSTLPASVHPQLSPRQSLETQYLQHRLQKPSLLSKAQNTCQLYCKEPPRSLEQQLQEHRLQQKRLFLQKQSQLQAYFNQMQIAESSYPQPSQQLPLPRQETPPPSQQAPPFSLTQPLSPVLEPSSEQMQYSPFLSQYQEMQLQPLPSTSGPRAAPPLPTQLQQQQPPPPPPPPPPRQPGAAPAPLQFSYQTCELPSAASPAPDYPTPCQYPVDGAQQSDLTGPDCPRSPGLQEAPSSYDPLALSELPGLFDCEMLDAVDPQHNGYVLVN
Serine/threonine-protein kinase SIK1 (Homo sapiens), sequence (P57059 whole entry): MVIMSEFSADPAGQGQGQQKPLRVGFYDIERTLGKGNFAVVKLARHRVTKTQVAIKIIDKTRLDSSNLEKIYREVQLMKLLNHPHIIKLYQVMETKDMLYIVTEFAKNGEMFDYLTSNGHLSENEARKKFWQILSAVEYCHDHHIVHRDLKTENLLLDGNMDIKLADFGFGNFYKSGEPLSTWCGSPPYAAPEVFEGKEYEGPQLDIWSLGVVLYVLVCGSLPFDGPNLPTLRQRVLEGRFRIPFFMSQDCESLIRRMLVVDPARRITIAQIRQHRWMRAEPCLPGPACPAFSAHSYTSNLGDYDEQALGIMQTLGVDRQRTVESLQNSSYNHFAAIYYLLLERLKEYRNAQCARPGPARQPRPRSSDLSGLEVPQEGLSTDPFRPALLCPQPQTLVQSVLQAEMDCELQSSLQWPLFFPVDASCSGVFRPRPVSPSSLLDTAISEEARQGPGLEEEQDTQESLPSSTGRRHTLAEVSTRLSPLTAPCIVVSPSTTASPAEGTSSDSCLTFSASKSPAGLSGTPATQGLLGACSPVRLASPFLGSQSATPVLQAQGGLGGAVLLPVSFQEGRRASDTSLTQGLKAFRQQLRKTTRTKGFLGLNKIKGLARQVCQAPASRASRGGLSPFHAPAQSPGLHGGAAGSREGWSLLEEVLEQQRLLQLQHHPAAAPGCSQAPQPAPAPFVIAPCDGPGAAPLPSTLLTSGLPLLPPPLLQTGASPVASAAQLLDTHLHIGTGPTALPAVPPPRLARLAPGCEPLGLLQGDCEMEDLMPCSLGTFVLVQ
PAS domain-containing serine/threonine-protein kinase (Homo sapiens), sequence (Q96RG2 whole entry, the tested form may be a part): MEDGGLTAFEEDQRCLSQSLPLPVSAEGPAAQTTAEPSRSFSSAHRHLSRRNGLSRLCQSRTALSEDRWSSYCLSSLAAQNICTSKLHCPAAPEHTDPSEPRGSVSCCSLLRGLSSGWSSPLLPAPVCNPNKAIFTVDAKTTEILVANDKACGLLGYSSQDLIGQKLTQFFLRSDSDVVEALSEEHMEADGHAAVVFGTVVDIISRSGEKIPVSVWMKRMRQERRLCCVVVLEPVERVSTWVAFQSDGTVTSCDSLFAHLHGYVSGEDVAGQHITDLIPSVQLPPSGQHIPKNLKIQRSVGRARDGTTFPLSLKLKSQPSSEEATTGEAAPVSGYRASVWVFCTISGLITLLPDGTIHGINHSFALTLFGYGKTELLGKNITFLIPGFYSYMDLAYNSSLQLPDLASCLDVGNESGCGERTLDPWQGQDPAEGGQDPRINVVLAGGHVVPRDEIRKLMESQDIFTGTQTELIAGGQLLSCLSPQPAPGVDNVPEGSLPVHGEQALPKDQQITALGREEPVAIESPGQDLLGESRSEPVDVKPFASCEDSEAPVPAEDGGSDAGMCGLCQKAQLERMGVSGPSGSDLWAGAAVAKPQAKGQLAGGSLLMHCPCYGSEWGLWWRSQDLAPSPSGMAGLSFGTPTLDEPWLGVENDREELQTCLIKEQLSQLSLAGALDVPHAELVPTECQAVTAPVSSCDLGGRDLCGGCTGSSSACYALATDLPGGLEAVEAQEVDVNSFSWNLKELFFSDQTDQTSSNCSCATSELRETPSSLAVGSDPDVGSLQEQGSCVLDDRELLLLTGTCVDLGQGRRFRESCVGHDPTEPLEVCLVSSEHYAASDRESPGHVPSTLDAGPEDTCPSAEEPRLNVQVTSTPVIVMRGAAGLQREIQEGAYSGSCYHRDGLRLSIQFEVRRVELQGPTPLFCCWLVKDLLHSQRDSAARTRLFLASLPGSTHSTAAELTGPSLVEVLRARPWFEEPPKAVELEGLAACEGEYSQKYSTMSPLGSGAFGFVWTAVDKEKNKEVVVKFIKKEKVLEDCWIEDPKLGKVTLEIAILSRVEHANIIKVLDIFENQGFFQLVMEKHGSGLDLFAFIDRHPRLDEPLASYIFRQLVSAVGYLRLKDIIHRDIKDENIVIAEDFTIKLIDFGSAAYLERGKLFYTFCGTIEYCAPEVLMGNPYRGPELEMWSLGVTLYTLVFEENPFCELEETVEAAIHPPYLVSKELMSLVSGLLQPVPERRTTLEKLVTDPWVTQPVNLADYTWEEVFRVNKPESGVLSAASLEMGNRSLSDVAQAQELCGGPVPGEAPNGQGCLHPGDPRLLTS

A word on the inhibition: it is the relative decrease from the control value, in per cent. As to `Cc1ccc(NC(=O)CC2CC2)cc1-c1ccc(C(=O)NCC2CC2)cc1`, the inhibition was 0.03% in [1]; -0.28% in assay [2]; 0.77% in [3]; 3.12% in assay [4]; 5.93% in [5]; 4.45% in assay [6]. Moreover, the inhibition in assay [7] is 4.9%; in assay [8], 1.51%; in assay [9] it was 0.73%; in [10] it was -0.33%; in assay [11] it was 0.37%; in assay [12], 0.23%. Also, the inhibition in assay [13] turned out to be 1.25%; in assay [14], 1.21%; in assay [15] it was 1.26%; in assay [16], 3.64%; in assay [17] it was 9.75%; in assay [18] it was 5.46%. The inhibition in assay [19] is 4.87%; in assay [20], 2.81%.
For `NS(=O)(=O)c1ccc(-c2cc3ccncc3cc2OCc2ccccc2)cc1`, the inhibition was -0.56% in assay [1]; -0.27% in assay [2]; 0.09% in [3]; 3.43% in assay [4]; 8.39% in assay [5]; 5.17% in [6]. The inhibition in [7] is 5.11%; in [8] it was 0.14%; in assay [9] it was 0.86%; in assay [10] it was -0.34%; in assay [11], -1.33%; in [12] it was -0.2%. For the same compound, the inhibition in assay [13] was 1.38%; in assay [14], 0.82%; in assay [15], 1.86%; in [16] it was 4.35%; in [17], 10.3%; in assay [18] it was 6.46%. Moreover, the results for the inhibition in assay [19] and in [20] were 4.1% and 5.88%, respectively.
As for `COC(=O)Nc1nc2cc(Oc3ccc(NC(=O)Nc4cccc(Br)c4)cc3)ccc2[nH]1`, the inhibition in [1] was found to be 0.27%; in assay [2], 0.17%; in assay [3] it was 1.67%; in [4], 3.04%; in assay [5], 4.55%; in assay [6], 3.62%. In addition, the inhibition in [7] is 2.45%; in assay [8], -0.51%; in [9], 0.21%; in assay [10], -0.42%; in [11], -0.13%; in assay [12], -0.57%. Besides, the inhibition in [13] was 0.5%; in [14], 1.32%; in assay [15], 1.31%; in assay [16] it was 7.8%; in assay [17], 11.9%; in assay [18] it was -0.32%. Further, the results for the inhibition in [19] and in [20] were 7.96% and -1.34%, respectively.
As to `Cc1nc(-c2ccccc2)n2nc(NCCCN3CCOCC3)ncc12`, the inhibition in assay [1] was 0.71%; in assay [2] it was 0.65%; in [3], -0.06%; in assay [4] it was 0.52%; in assay [5] it was 4.26%; in assay [6], 3.22%. Besides, the inhibition in assay [7] is 3.98%; in [8], -0.82%; in assay [9], 0.37%; in assay [10], 0.19%; in assay [11], 0.05%; in assay [12], -0.2%. In addition, the inhibition is 1.5% in [13]; 0.74% in assay [14]; 0.74% in assay [15]; 3.53% in assay [16]; 5.24% in [17]; -0.49% in assay [18]. The inhibition stood at 4.81% in assay [19] and 1.18% in [20].
With `Cc1cc(Cl)cc2c1NC(=O)C2=NNc1ccc(S(N)(=O)=O)cc1`, the inhibition in assay [1] is -0.15%; in [2], 0.48%; in assay [3], 1.94%; in assay [4], 3.63%; in [5] it was 6.02%; in [6], 2.58%. Moreover, the inhibition in [7] was 5.19%; in assay [8], 0.03%; in assay [9], 1.28%; in [10] it was -0.12%; in [11], 0.51%; in [12] it was 0.42%. For the same compound, the inhibition in [13] stood at 2.98%; in [14], 1.54%; in assay [15], 2.85%; in assay [16] it was 1.46%; in assay [17], 4.61%; in assay [18] it was 5.46%. Besides, the inhibition in [19] is -2.05%; in assay [20], 1.17%.
`COC(=O)c1cncc(/C=C/c2c(C)cc(O)cc2C)c1`: the inhibition in assay [1] is -0.07%; in assay [2], -0.51%; in assay [3] it was 1.51%; in assay [4], 1.77%; in [5] it was 4.16%; in [6], 4.23%. In addition, the inhibition was 6.97% in assay [7]; 1.57% in assay [8]; 1.55% in assay [9]; -0.56% in assay [10]; 0.09% in assay [11]; 0.93% in assay [12]. Also, the inhibition in assay [13] stood at 3.35%; in assay [14] it was 1.73%; in assay [15], 2.57%; in assay [16], 19.2%; in [17], 84.3%; in assay [18], 5.81%. The inhibition was 20% in [19] and 1.26% in [20].
Turning to `CCS(=O)(=O)c1ccc(OC)c(Nc2ncc(-c3cccc(OC)c3)o2)c1`, the inhibition was 1.4% in assay [1]; 0.21% in assay [2]; -1.97% in assay [3]; 1.03% in assay [4]; 18.3% in [5]; 2.69% in assay [6]. Also, the inhibition in assay [7] was -0.05%; in [8], 1.53%; in [9] it was 2.93%; in assay [10], 0.07%; in assay [11] it was 0.96%; in assay [12] it was -0.8%. For the same compound, the inhibition was -0.55% in [13]; 0.94% in assay [14]; -0.22% in assay [15]; 6.26% in [16]; 28.6% in assay [17]; 8.33% in [18]. The inhibition in assay [19] was 31.2%; in assay [20], 0.69%.
